Screening results (PubChem)
The list is not random: actives were taken first. Their share in the collection is about 2.4%.
HSP90 refold inh: inhibitors of HSP90 luciferase refolding in rabbit reticulocyte lysate; luciferase refolding luminescence, 3 h; inhibition, % at 5.6 µM; hit rate 0.91% among 290,000; AID 1789;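 active = inhibition above the screen-wide mean plus 3 SD, computed separately per campaign, cut at about 16% in these data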;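 note: 0% = DMSO wells and 100% = 60 µM geldanamycin wells; inhibitors lower the luminescence because luciferase stays unfolded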
STAT3 blocker: STAT3 signaling inhibition; U3A cells, IL-6 STAT3-luciferase reporter, luminescence; host cell line lacks STAT1; hit rate 0.89% among 190,000; inhibition, % at 5.5 µM;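 active = inhibition above the mean inhibition across all screened compounds plus 3 SD, cut at about 44% in these data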;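 note: 0% = DMSO only wells and 100% = 100 µM nifuroxazide control wells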
TRAIL sens C8: sensitizes caspase-8 expressing cells to TRAIL; NB7+C8 cells + TRAIL, ATPlite viability luminescence; AID 624354; hit rate 1% among 360,000; inhibition (viability loss, TRAIL sensitization), % at 10 µM;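 active = compounds causing at least 50% loss of cell viability in the single-dose screen, relative to plate controls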
STAT1 blocker: STAT1 signaling inhibition. hit rate 0.35% among 200,000. NIH 3T3 STAT1-luciferase reporter, IFN-gamma, luminescence. inhibition, % at 5.5 µM;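 active = inhibition above a set limit, the mean inhibition across all tested compounds plus 3 SD, cut at about 34% in these data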;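 note: 0% = IFN-gamma with DMSO and 100% = IFN-gamma with 300 µM nifuroxazide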
PPC-1+TRAIL kill: PPC-1 cancer cell killing with TRAIL present; PPC-1 cells + TRAIL, ATPLite viability luminescence; hit rate 0.41% among 220,000; cell killing (% activity), % at 4 µM or 5 µM;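 active = cell killing above 50% in the first pass at 4 µM, then a duplicate retest at 5 µM averaging 50% or more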;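 note: plate controls were cells with TRAIL plus DMSO for no effect and medium-only wells lacking cells for full effect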
HSF1 inhib: HSF1 inhibition; AID 2098; NIH3T3-HGL HSE-luciferase, MG132-induced, luminescence 8 h; active compounds read low; activity change, negative = inhibition, % at 7.5 µM (by protocol); hit rate 0.77% among 300,000;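 active = more than half of replicate wells show activity change below -50%, luminescence cut by over half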;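 note: luciferase reports HSF-1 transcriptional activity via heat shock element; 0% = median of DMSO wells and -100% = zero luminescence signal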
Active calls of the source: *; / = no result shown.

SMILES | HSP90 refold inh | STAT3 blocker | TRAIL sens C8 | STAT1 blocker | PPC-1+TRAIL kill | HSF1 inhib
O=C(NCC(=O)N1CCN(c2ccccc2O)CC1)c1ccc(Br)o1 | / | / | -35.0 | / | / | -51.9*
COC(=O)c1cc(S(=O)(=O)NCc2ccc(F)cc2)cn1C | -0.4 | / | 2.4 | / | / | -52.7*
Cc1ccccc1C(=O)O/N=C(\N)Cc1cccs1 | 2.0 | / | 92.1* | / | / | 20.5
Cc1cccc(C)c1NC(=O)C(c1cccc2ccccc12)n1c(=O)c(-c2cc3ccccc3[nH]2)nc2ccccc21 (centres undefined) | / | / | 10.7 | / | / | /
O=C(COC(=O)c1ccccc1[N+](=O)[O-])c1ccc2c(c1)OCO2 | / | / | 3.7 | / | / | -66.4*
CCCNC(=O)CSCc1nc(-c2ccc(SC)cc2)oc1C | 3.4 | 16.6 | 9.9 | 13.0 | 17.4 | 3.8
Nc1nc(CSC(=S)N2CCCCC2)nc(Nc2ccccc2)n1 | 0.2 | -21.4 | -8.3 | -36.4 | 25.6 | -81.0*
O=C1C(=O)c2ccccc2C(O)=C1CCCCl | 8.9 | / | 68.2* | / | 11.3 | 14.7
COc1ccc(C(=O)C(=NNc2ccccc2)c2ccc(OC)cc2)cc1 | / | / | -9.2 | / | / | /
COc1cc(OC)cc(-c2cc3cc4c(cc3cn2)OCO4)c1 | / | / | 72.0* | / | / | /
CCC(=O)n1nc(-c2cccnc2)nc1NCc1cccs1 | 0.2 | -4.3 | -1.4 | -11.4 | 8.7 | -90.7*
C/C(=N/N=C1/NC(=O)CC(C(=O)O)S1)c1ccccc1 (centres undefined) | 5.5 | -1.8 | 1.0 | 12.7 | -1.5 | -6.8
COc1ccccc1C(O)(C(=O)N(NC(C)=O)c1ccccc1)c1ccccc1OC | -5.4 | / | -8.9 | / | / | -62.5*
COc1ccc(N2C[C@H](C)[C@@H](CC(=O)Nc3ccc(Br)cc3)C2=O)cc1 | / | / | 1.6 | / | / | /
COCCN1Cc2cccc(C(=O)Nc3ccc(C)cc3)c2C1=O | 1.3 | 27.3 | -0.5 | -2.2 | -2.4 | 3.0
COc1ccc(NC(=O)CSc2nncc3ccccc23)cc1 | -5.6 | 17.3 | -6.7 | -1.5 | 14.9 | 8.1
CNC(=O)C[C@H]1C(=O)N(CCc2ccccc2)C[C@@H]1Cc1ccccc1 | / | / | -6.0 | / | / | /
Cc1cccc(NC2(C(F)(F)F)N=C(c3ccccc3)NC2=O)n1 (centres undefined) | -4.6 | 11.0 | -10.6 | -3.3 | 0.9 | -57.0*
COc1ccccc1N1CCN(c2cc(N3CCCC3)nc(C)n2)CC1 | 0.1 | 15.5 | 5.3 | -1.5 | 22.4 | -40.1
COc1cccc(C(=O)/C=C2\Sc3ccccc3N2C)c1 | 0.5 | 9.1 | 51.2* | -59.3 | 49.8 | 17.4
O=C(C[C@H]1CC[C@@H]2[C@H](COC[C@H](O)CN2Cc2cccc(F)c2)O1)NCc1cccc(F)c1 | / | / | -7.6 | / | / | /
CCOC(=O)N1CCN(C(=O)c2ccc(NC(C)=O)cc2)CC1 | -1.5 | 2.7 | 7.1 | 5.4 | -2.9 | 0.5
CC1CCN(C(=O)c2ccc3c(c2)OCO3)CC1 | 7.5 | / | -29.1 | / | / | 3.1
O=C(NCc1ccc(F)cc1)C(c1ccccc1)c1ccccc1 | 4.0 | / | -10.3 | / | / | 8.2
Cc1c(Cc2ccccc2)sc(/N=C/c2c(O)ccc3ccccc23)c1C(N)=O | -4.2 | -3.9 | -8.6 | -7.4 | 9.1 | -57.6*
SMILES | HSP90 refold inh | STAT3 blocker | TRAIL sens C8 | STAT1 blocker | PPC-1+TRAIL kill | HSF1 inhib
Cc1ccc(-c2nc(N3CCN(C)CC3)c3ccccc3n2)cc1 | 1.8 | / | 15.9 | / | / | -4.7
ClCCn1c(CCl)nc2ccc(Cl)cc21 | / | / | -12.1 | / | / | /
Oc1cccc(C=NCc2ccccc2)c1O | 3.7 | 3.6 | -0.4 | 10.9 | -15.5 | -8.1
Cc1ccc2nc(NC(=O)CCCc3nc4ccccc4s3)sc2c1 | 2.2 | 40.9 | 5.8 | -14.6 | 19.6 | 17.3
O=C(CCl)Nc1ccccc1Sc1ccc(Cl)cc1 | 4.8 | 7.0 | 94.7* | 2.8 | -6.9 | -45.2
Nc1ccn(C2C=CC(CO)O2)c(=O)n1 (centres undefined) | / | / | -20.6 | / | / | /
CCN(CC)C(=S)SCC(=O)Nc1ccc(S(N)(=O)=O)cc1 | 1.8 | 3.0 | -5.8 | 0.4 | 3.4 | 0.6
Cc1ccc2c(c1)N=C(c1ccccc1)CC(C(Cl)Cl)=N2 | 11.5 | / | 58.3* | / | 39.2 | 43.1
CCC1CCCCN1Cc1nc(Cc2ccccc2Cl)no1 (centres undefined) | -1.4 | / | 85.2* | / | 0.4 | -3.3
Cc1cccc(CS(=O)(=O)Cc2ccc(C(=O)NCc3cccs3)o2)c1 | 0.8 | -7.3 | -4.4 | -0.6 | -8.1 | -71.5*
Cc1ccc(OCc2nc3ccccc3n2C(C(=O)Nc2c(C)cccc2C)C2CC2)cc1 (centres undefined) | / | / | -0.2 | / | / | /
Cc1cc(=O)[nH]c(N/N=C/c2ccccc2C(F)(F)F)n1 | 7.9 | 13.9 | 1.7 | -15.8 | 18.0 | /
Cc1cc(/C=C2\SC(=S)N(Cc3ccco3)C2=O)c(C)n1-c1ccccc1 | 5.8 | -4.1 | 21.7 | -9.5 | 26.9 | -66.4*
Cc1c(Cl)cccc1NC(=S)N1CCCN(Cc2ccc(F)cc2)C1 | 0.9 | 7.6 | -7.0 | 6.1 | 3.6 | /
Clc1ccc(-c2nc3ccccn3c2CN2CCCCC2)cc1 | 1.8 | 45.7* | -3.8 | 6.1 | -3.2 | 24.0
O=[N+]([O-])c1ccc(S(=O)Cc2ccccc2)c([N+](=O)[O-])c1 (centres undefined) | / | / | 65.7* | / | / | /
C[C@H](O)[C@@H]1C(=O)N2CCc3c([nH]c4ccccc34)[C@@H]2C[C@@H]1N(C)C(=O)Nc1cc(Cl)cc(Cl)c1 | / | / | 28.6 | / | / | /
CC(C)CN1C(=O)CN(S(C)(=O)=O)CC1(C)C(=O)NC(C)C (centres undefined) | / | / | 4.3 | / | / | /
O=C(O)CC1Cc2ccccc2C1C(=O)O (centres undefined) | / | / | 1.8 | / | / | /
CCN(CC)C(=S)SCC(=O)Nc1nc(=O)c2ccccc2s1 | -1.9 | -4.9 | -0.8 | -2.8 | 4.0 | -69.6*
Cc1ccc(C(=O)Nc2ccccc2C(=O)O)cc1S(=O)(=O)NCc1ccccc1 | -5.9 | -1.9 | -2.2 | 16.2 | / | -92.1*
CN(C)S(=O)(=O)c1ccc(-c2cn3ccccc3n2)cc1 | 4.6 | 0.8 | 60.1* | -12.3 | 46.0 | 15.5
Cc1ccc2c(c1)sc(=NC(=O)C1CC1)n2C | 4.4 | / | 18.8 | / | 22.7 | 11.2
COc1cccc(/C=C/C(=O)OCC(=O)c2ccc(Br)cc2)c1 | / | / | 19.7 | / | / | /
CN(C)c1ccc(CNc2ccc3c(c2)ncn3C(C)(C)C)cc1 | 4.2 | / | 6.5 | / | / | -53.9*
Cc1cc(C)c2cc3c(N)c(C(=O)N4CCOCC4)sc3nc2c1 | 0.3 | 3.3 | -8.7 | -51.0 | 12.0 | 13.1
Cc1ccc(S(=O)(=O)/N=C2\C=C(Nc3ccc(O)cc3)C(=O)c3ccccc32)cc1 | / | / | 92.5* | / | / | /
CSc1nc(N)n2nc(-c3ccc(Cl)cc3)cc2n1 | -2.3 | / | 44.9* | / | 19.3 | 15.5
CC1(C)N=C(N)N=C(N)N1c1cccc(C(=O)O)c1 | 6.2 | 4.3 | 3.0 | 8.2 | 1.1 | -6.6
Cc1onc(-c2c(Cl)cccc2Cl)c1C(=O)ONC(=O)c1ccccc1 | 1.3 | / | 51.6* | / | 2.6 | -14.4
